Assay results taken from PubChem BioAssay (NCATS).
Activity calls are given as the source filed them. Calls follow the shape of the dose curve; as a rule, active = well fitted inhibition curve with a large enough effect; inconclusive = small, poorly fitted or top-dose-only effect; inactive = no such curve, though single readings can be large or run the other way. Starred links: 1 amine or outer side, 2 acyl side, 3 side chain; linkers in the order of their positions; H or OH if unused. Positions of bridges follow the written chain, without caps; N, C: chain ends. Non-standard residues stand in square brackets, D forms with d. Residues, ends and D or L forms follow the SMILES beside them. Chains are numbered I, II in the order given. *: point of attachment. Actinocin(9to1) = Cc1c2oc3c(C)ccc(C(=O)[*:1])c3nc-2c(C(=O)[*:2])c(N)c1=O; NMeV = CN[CH](C(=O)O)C(C)C; Nva = CCC[C@H](N)C(=O)O; Cbz = O=C(OCc1ccccc1)*; Sar = CNCC(=O)O

Assay: qHTS assay for measurement of the activity of small molecule inhibitors on Zika virus induced Caspase-3 activity in human astrocytoma cells (AID 1224859)
Conditions: SNB-19 ZIKV-induced caspase-3/7, luminescence, 6 h; series mostly up to 45.7 µM; activity change, negative = inhibition: at the top concentration
Description: National Center for Advancing Translational Sciences [NCATS]
Johns Hopkins University School of Medicine
Increase in the Caspase-3 activity indicates an activation of apoptosis cell death pathway caused by Zika virus infection in certain types of neuronal cells including human neural progenitor cells (hNPCs), astrocytes, and astrocytoma cell line (SNB-19). This cell-based caspase-3 activity assay measures the increased caspase-3 activity in the astrocytoma cell line (SNB-19) after a 6-hour Zika virus infection with a luminescence readout. A decrease in the luminescence signal in this assay by small molecule treatment indicates an inhibitory effect of that small molecule on the Zika virus induced caspase-3 activity that may correlate with its effect on reduction of Zika virus caused cell death.
The medium for SNB-19 cells is composed of RPMI 1640 (ATCC, Cat.# 30-2001), 10% fetal bovine serum (FBS) (GE healthcare Life Sciences, Cat.# SH30071.03), and 1% Pen/Strep (Gibco, Cat.# 15140-122). A Caspase-Glo 3/7 assay kit (catalog number G8092; Promega, Madison, WI) was used to detect caspase-3 activity induced by Zika virus infection in human cells. The reagent mixture was reconstituted as described in the protocol from the manufacturer. Polystyrene tissue culture treated and PDL coated white plates were obtained from Greiner Bio-One (Monroe, NC). Cells were seeded in 384- or 1536-well assay plates and cultured at 37 C with 5% CO2 for 16 to 20 hours. The typical cell seeding density in the 1536-well plate assay is 250 cells/well in 3ul medium for SNB-19 cells in tissue culture treated plates. Compounds were added to cells and incubated for one hour before addition of ZIKV solution to cells (2 FFU/cell). After incubation at 37 C with 5% CO2 for 6 hours, the reagent mixture of Caspase-Glo 3/7 assay kit was added to each well, followed by incubation at room temperature for 30 minutes. The luminescence intensity of the assay plates was measured using a ViewLux plate reader (PerkinElmer). Data were normalized by using the cell-containing wells without ZIKV as a negative control (0% induction of caspase 3/7 activity) and wells containing ZIKV infected cells (Caspase-3 activity induced) as a positive control (100% induction of caspase 3 activity). The percentage inhibitions of the increased Caspase-3 activity by small molecule inhibitors were then calculated.

Row | SMILES | activity change, negative = inhibition
1 | CC(C)OC(=O)[C@H](C)N[P@](=O)(OC[C@H]1O[C@@H](n2ccc(=O)[nH]c2=O)[C@](C)(F)[C@H]1O)Oc1ccccc1 | -23.9% (inactive)
2 | c1coc(CNc2ncnc3nc[nH]c23)c1 | 13.2% (inactive)
3 | CCOC(=O)C=C[C@H](C[C@@H]1CCNC1=O)NC(=O)[C@@H](CC(=O)[C@@H](NC(=O)c1cc(C)on1)C(C)C)Cc1ccc(F)cc1 | 4.31% (inactive)
4 | CCc1cnn2c(NCc3ccc[n+]([O-])c3)cc(N3CCCC[C@@H]3CCO)nc12 | 46.4% (inactive)
5 | C[N+](C)([O-])CCNc1ccc(NCC[N+](C)(C)[O-])c2c1C(=O)c1c(O)ccc(O)c1C2=O | 6.5% (inactive)
6 | Cc1ncc(-c2ccnc(Nc3ccc(S(C)(=O)=O)cc3)n2)n1C(C)C | 71.5% (inactive)
7 | O=C1c2cccc(O)c2C(=O)c2c(O)cc(CO)cc21 | -4.87% (inactive)
8 | CNC(=O)c1cccc(-c2ccc3c(N4CCOC[C@H]4C)nc(N4CCOC[C@H]4C)nc3n2)c1 | -2.71% (inactive)
9 | CON=C(C(=O)N[C@@H]1C(=O)N2C(C(=O)O)=C(CSC(=O)c3ccco3)CS[C@H]12)c1csc(N)n1 | -6.59% (inactive)
10 | Cc1nc(NC(=O)N2CCC[C@@H]2C(N)=O)sc1-c1ccnc(C(C)(C)C(F)(F)F)c1 | 24.2% (inactive)
11 | CCC[C@@H](C=O)NC(=O)[C@H](CC(C)C)NC(=O)[C@H](CC(C)C)NC(=O)OCc1ccccc1 (Cbz-Leu-Leu-[Nva]-aldehyde) | 23.9% (inactive)
12 | CC(=O)[C@]1(O)Cc2c(O)c3c(c(O)c2[C@@H](O[C@H]2C[C@H](N)[C@@H](O)[C@H](C)O2)C1)C(=O)c1ccccc1C3=O | 23.2% (inactive)
13 | COc1ccc2cc([S+]([O-])Cc3ncc(C)c(OC)c3C)nc2c1 | 41.4% (inactive)
14 | CCc1c(O)cc(O)c(C(=O)c2ccc(OCCN3CCOCC3)c(OC)c2)c1CC(=O)N(CCOC)CCOC | 1.82% (inactive)
15 | CCC(C=C[C@@H]1OC(=O)C=C[C@H]1C)=C[C@H](C)CC=CC(C)=C[C@@H](C)C(=O)[C@@H](C)[C@H](O)[C@@H](C)CC(C)=CC(=O)O | 5.61% [at 1.73 µM] (inactive)
16 | CC(C)C[C@H](NC(=O)CNC(=O)c1cc(Cl)ccc1Cl)B1OC(=O)CC(CC(=O)O)(C(=O)O)O1 (stereo not given in full) | 8.44% (inactive)
17 | O=S(=O)(O)CCSSCCS(=O)(=O)O | 3.09% (inactive)
18 | C[C@@H]1C(=O)O[C@H]2CC34[C@H]5C[C@@H](C(C)(C)C)C36[C@H](OC(=O)[C@@H]6O)O[C@@]4(C(=O)O5)[C@]21O (stereo not given in full) | -18.4% (inactive)
19 | CN[C@H](CC(C)C)C(=O)N[C@H]1C(=O)N[C@@H](CC(N)=O)C(=O)N[C@@H]2C(=O)N[C@H]3C(=O)N[C@H](C(=O)N[C@H](C(=O)O)c4cc(O)cc(O)c4-c4cc3ccc4O)[C@H](O)c3ccc(c(Cl)c3)Oc3cc2cc(c3O[C@@H]2O[C@H](CO)[C@@H](O)[C@H](O)[C@@H]2O[C@H]2C[C@](C)(N)[C@H](O)[C@H](C)O2)Oc2ccc(cc2Cl)[C@H]1O | 28.2% (inactive)
20 | O=C(C=CC#Cc1cccc(NS(=O)(=O)c2ccccc2)c1)NO | 18.9% (inactive)

Row | SMILES | activity change, negative = inhibition
21 | C=C(C)[C@@H]1CC[C@]2(C)CC[C@]3(C)[C@H](CC[C@@H]4[C@@]5(C)CC[C@H](O)C(C)(C)[C@H]5CC[C@]43C)[C@@H]12 | 17.9% (inactive)
22 | Cc1cnn(C)c1C(=O)Nc1cc(Nc2ccc3c(C=Cc4ccccn4)n[nH]c3c2)ccc1F | 2.12% (inactive)
23 | Cc1cnc(Nc2ccc(N3CCN(C)CC3)cc2)nc1Nc1cccc(S(=O)(=O)NC(C)(C)C)c1 | 70.3% (inactive)
24 | CN1CCc2c(c3ccccc3n2Cc2ccc(C(=O)NO)cc2)C1 | 113% (inactive)
25 | Oc1cc(-c2nc(-c3ccccc3)[nH]c2-c2ccncc2)ccc1Cl | 55.2% (inactive)
26 | COc1ccc([C@@H]2CNC(=O)C2)cc1OC1CCCC1 | 28.1% (inactive)
27 | CCc1nc(-c2cccc(C)c2)c(-c2ccnc(NC(=O)c3ccccc3)c2)s1 | -0.551% (inactive)
28 | O=C(C[C@@H]1CC=CCCC(=O)O[C@H](c2ccccc2)CNC1=O)NCc1ccc(Cl)cc1 | 55.6% (inactive)
29 | COC1=C(OC)C(=O)C(CC=C(C)CCC=C(C)CCC=C(C)CCC=C(C)CCC=C(C)CCC=C(C)CCC=C(C)CCC=C(C)CCC=C(C)CCC=C(C)C)=C(C)C1=O | -3.92% (inactive)
30 | CC(C=CC=C(C)C=CC1=C(C)CCCC1(C)C)=CC=CC=C(C)C=CC=C(C)C=CC1=C(C)CCCC1(C)C | 46.5% (inactive)
31 | C=C1C[C@@]2(O)O[C@@]3(C[C@H]2C(C)C)[C@H](C)CC[C@H]13 | 37.5% (inactive)
32 | CC(C)(C)c1nc2c3cc[nH]c(=O)c3c3cc(F)ccc3c2[nH]1 | 8.49% (inactive)
33 | CC(C)(C)[N+]([O-])=Cc1ccc(S(=O)(=O)O)cc1S(=O)(=O)O | 11.2% (inactive)
34 | CCN1CCN(C(=O)N[C@H](C(=O)N[C@@H]2C(=O)N3C(C(=O)O)=C(CSc4nnnn4C)CS[C@@H]23)c2ccc(O)cc2)C(=O)C1=O | 10.4% [at 15.2 µM] (inactive)
35 | O=C(O)[C@H](CC(=O)N1C[C@@H]2CCCC[C@H]2C1)Cc1ccccc1 | 8.8% (inactive)
36 | O=C1NCCc2[nH]c(-c3ccncc3)cc21 | 21.9% (inactive)
37 | COC(=O)[C@H](CCCN=C(N)N)NS(=O)(=O)c1ccc(C)cc1 | 0% (inactive)
38 | Cc1cnc(NC(=O)Nc2cc(Br)c(C)cc2OC[C@@H]2CNCCO2)cn1 | 20.8% (inactive)
39 | C=C1C(=CC=C2CCC[C@]3(C)[C@@H]([C@H](C)CCCC(C)(C)O)CC[C@@H]23)C[C@@H](O)C[C@@H]1O | 19.3% (inactive)
40 | Cc1c2oc3c(C)ccc(C(=O)NC4C(=O)NC(C(C)C)C(=O)N5CCCC5C(=O)N(C)CC(=O)N(C)C(C(C)C)C(=O)OC4C)c3nc-2c(C(=O)NC2C(=O)NC(C(C)C)C(=O)N3CCCC3C(=O)N(C)CC(=O)N(C)C(C(C)C)C(=O)OC2C)c(N)c1=O (stereo not given) (I: TVP[Sar][NMeV] / II: TVP[Sar][NMeV]; ester I:1-I:C, II:1-II:C; linker I:N-II:N via Actinocin(9to1); configuration not given here) | -7.8% (inactive)
